Measurements reported in PMC9838217, “Structure of SALL4 zinc finger domain reveals link between AT-rich DNA binding and Okihiro syndrome”.
Positions count from the first letter of the chain named.

What was measured:
Assay in all cases: HT-SELEX; high values mean tight binding
Details in all cases: protein: recombinant; vector His6-GST; dsDNA, one strand shown
SALL4 ZFC4 WT (HT-SELEX) = target: T1, SALL4 ZFC4 WT (HT-SELEX) (Mus musculus, UniProt Q8BX22 870-940)
T1 sequence: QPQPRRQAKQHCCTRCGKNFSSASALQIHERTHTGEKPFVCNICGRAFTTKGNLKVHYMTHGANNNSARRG
How it was run: (§1)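 DNA from a random library (1.5 µg in the first cycle, 200 ng afterwards) was incubated with purified recombinant mouse SALL4 zinc finger cluster 4, residues 870–940 (1 µg), for 10 min at room temperature in 100 µl buffer: 10 mM Tris–HCl pH 7.5, 50 mM NaCl, poly(dI-dC), DTT. Bound complexes were pulled down on Ni2+ beads, washed and PCR-amplified, and the selection was repeated for up to 6 cycles in triplicate. MiSeq reads were scanned for 6-mers, and binding signal is each canonical k-mer's read fraction as fold change over the initial random library.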

[1] = target: T2, SALL4 ZFC4 R900W (HT-SELEX) (Mus musculus, UniProt Q8BX22 870-940, R900W)
T2 sequence: T1 sequence with R31W
How it was run: as §1

[2] = target: T3, SALL4 ZFC4 G921D (HT-SELEX) (Mus musculus, UniProt Q8BX22 870-940, G921D)
T3 sequence: T1 sequence with G52D
How it was run: as §1

Row | Sequence | binding signal (SALL4 ZFC4 WT (HT-SELEX)) [fold-change vs cycle 0] | binding signal [1] [fold-change vs cycle 0] | binding signal [2] [fold-change vs cycle 0]
1 | AACACC | 0.749 ± 0.0181 | 0.848 ± 0.0177 | 0.89 ± 0.0213
2 | GAATAA | 2.13 ± 0.0471 | 2.1 ± 0.122 | 1.82 ± 0.178
3 | TACATA | 2.44 ± 0.175 | 2.02 ± 0.121 | 1.78 ± 0.178
4 | ATGGAC | 0.777 ± 0.0185 | 0.861 ± 0.0318 | 0.938 ± 0.0184
5 | ACAGAT | 1.32 ± 0.0342 | 1.4 ± 0.028 | 1.37 ± 0.0364
6 | ATATAT | 5.74 ± 0.718 | 2.51 ± 0.217 | 2.2 ± 0.291
7 | ACACCC | 0.416 ± 0.0284 | 0.506 ± 0.0389 | 0.581 ± 0.0534
8 | TATATA | 5.68 ± 0.781 | 2.55 ± 0.233 | 2.17 ± 0.291
9 | ACATGC | 0.613 ± 0.0259 | 0.7108 ± 0.0052 | 0.774 ± 0.017
10 | ATGGAA | 1.5 ± 0.0823 | 1.48 ± 0.0671 | 1.36 ± 0.0808
11 | GAAGAA | 1.38 ± 0.0779 | 1.56 ± 0.142 | 1.41 ± 0.156
12 | AAATAG | 1.7 ± 0.0926 | 1.74 ± 0.095 | 1.58 ± 0.0914
13 | GGAGCA | 0.352 ± 0.0189 | 0.423 ± 0.00792 | 0.543 ± 0.05
14 | GTTCCA | 0.74 ± 0.03 | 0.862 ± 0.0102 | 0.915 ± 0.0401
15 | TGTACA | 1.21 ± 0.0321 | 1.32 ± 0.00394 | 1.26 ± 0.0338
16 | CCTACG | 0.357 ± 0.0238 | 0.443 ± 0.0174 | 0.524 ± 0.0668
17 | CATACA | 1.36 ± 0.0385 | 1.37 ± 0.0315 | 1.32 ± 0.0664
18 | CGTAAC | 0.768 ± 0.0406 | 0.887 ± 0.0447 | 0.922 ± 0.0472
19 | AGGTGG | 0.487 ± 0.0135 | 0.556 ± 0.0106 | 0.647 ± 0.0454
20 | TTCGAA | 1.05 ± 0.0775 | 1.14 ± 0.0752 | 1.15 ± 0.0514

Row | Sequence | binding signal (SALL4 ZFC4 WT (HT-SELEX)) [fold-change vs cycle 0] | binding signal [1] [fold-change vs cycle 0] | binding signal [2] [fold-change vs cycle 0]
21 | ACAACG | 0.592 ± 0.0372 | 0.676 ± 0.029 | 0.769 ± 0.0401
22 | ACTGTA | 1.35 ± 0.031 | 1.49 ± 0.0592 | 1.38 ± 0.111
23 | ATATAG | 2.33 ± 0.245 | 1.9 ± 0.143 | 1.74 ± 0.201
24 | CATCGG | 0.364 ± 0.0112 | 0.442 ± 0.0135 | 0.568 ± 0.0586
25 | TTACAA | 2.01 ± 0.0785 | 2.03 ± 0.0849 | 1.81 ± 0.143
26 | GACACA | 0.629 ± 0.04 | 0.754 ± 0.0153 | 0.837 ± 0.0392
27 | AAGGAG | 1 ± 0.0181 | 1.14 ± 0.0427 | 1.13 ± 0.0474
28 | GTGGGA | 0.413 ± 0.0385 | 0.478 ± 0.0252 | 0.567 ± 0.0443
29 | ATGAGA | 1.52 ± 0.0648 | 1.6 ± 0.0511 | 1.48 ± 0.107
30 | AATGCT | 1.15 ± 0.0126 | 1.19 ± 0.0201 | 1.225 ± 0.011
31 | CGAGAG | 0.428 ± 0.0305 | 0.515 ± 0.0447 | 0.628 ± 0.0528
32 | GACCCA | 0.39 ± 0.0219 | 0.467 ± 0.00775 | 0.59 ± 0.0677
33 | CATTAG | 1.317 ± 0.00537 | 1.45 ± 0.0172 | 1.39 ± 0.0502
34 | ACCTTC | 0.842 ± 0.0201 | 0.982 ± 0.0475 | 1 ± 0.0224
35 | ATCTAA | 2.02 ± 0.105 | 2.01 ± 0.101 | 1.83 ± 0.191
36 | ATCCGG | 0.352 ± 0.0195 | 0.41 ± 0.0188 | 0.52 ± 0.0559
37 | CTAGAC | 0.775 ± 0.0462 | 0.888 ± 0.0389 | 0.932 ± 0.00894
38 | AAGCAC | 0.582 ± 0.0244 | 0.678 ± 0.0144 | 0.796 ± 0.0229
39 | GCATAC | 0.665 ± 0.00696 | 0.738 ± 0.0335 | 0.819 ± 0.0421
40 | GCTTAA | 1.02 ± 0.0584 | 1.15 ± 0.0607 | 1.12 ± 0.048

Row | Sequence | binding signal (SALL4 ZFC4 WT (HT-SELEX)) [fold-change vs cycle 0] | binding signal [1] [fold-change vs cycle 0] | binding signal [2] [fold-change vs cycle 0]
41 | ACTCAT | 1.52 ± 0.0846 | 1.54 ± 0.0355 | 1.47 ± 0.11
42 | AGGGTC | 0.434 ± 0.029 | 0.524 ± 0.0447 | 0.649 ± 0.0851
43 | CGAACA | 0.588 ± 0.0204 | 0.694 ± 0.0214 | 0.787 ± 0.0244
44 | ACTGTC | 0.75 ± 0.0397 | 0.857 ± 0.0177 | 0.901 ± 0.0149
45 | CAAAAC | 0.936 ± 0.0391 | 1.06 ± 0.0573 | 1.08 ± 0.0366
46 | GGTCTA | 0.681 ± 0.0386 | 0.794 ± 0.0243 | 0.8869 ± 0.005
47 | GGTTAA | 1.23 ± 0.0345 | 1.4 ± 0.0959 | 1.3 ± 0.0896
48 | AGGAAT | 1.52 ± 0.0788 | 1.63 ± 0.0707 | 1.49 ± 0.113
49 | AAACCG | 0.532 ± 0.0183 | 0.604 ± 0.0163 | 0.705 ± 0.0593
50 | TGGAAA | 1.28 ± 0.069 | 1.27 ± 0.0696 | 1.23 ± 0.0625
51 | ACGCAT | 0.526 ± 0.0513 | 0.556 ± 0.0269 | 0.714 ± 0.0322
52 | CATTCG | 0.667 ± 0.027 | 0.769 ± 0.0521 | 0.847 ± 0.0186
53 | GCTAAC | 0.704 ± 0.0424 | 0.792 ± 0.0586 | 0.89 ± 0.0355
54 | AACCTG | 0.802 ± 0.0637 | 0.917 ± 0.053 | 0.952 ± 0.0288
55 | ACTGCT | 0.712 ± 0.054 | 0.797 ± 0.0817 | 0.89 ± 0.0309
56 | AGGAGA | 0.932 ± 0.027 | 1.09 ± 0.059 | 1.06 ± 0.044
57 | CACGTC | 0.427 ± 0.0304 | 0.52 ± 0.0494 | 0.633 ± 0.0372
58 | AGACGG | 0.342 ± 0.0181 | 0.409 ± 0.00782 | 0.522 ± 0.0641
59 | ATAAAT | 4.06 ± 0.373 | 2.56 ± 0.158 | 2.19 ± 0.239
60 | ATAACG | 1.39 ± 0.0783 | 1.3 ± 0.0579 | 1.23 ± 0.0819
